Source: PubChem BioAssay
Methyltransferases = Primary Screen for Target Class Profiling of Small Molecule Inhibitors of Methyltransferases; actives 3.9% (n = 25,000); purified enzyme, MTase-Glo SAH luminescence; hits give low values; calls only at 40 µM; call rule not given here
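Each enzyme was assayed with SAM and its substrate. SAH formation detected by MTase-Glo luminescence; single-point 40 uM screen[…].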
* marks the source's active call; other numbers are inactive results. This is one part of a sample in which hits are shown more often than they occur. On the % scale 0 is the no-effect control and ±100 the full control effect.

What do the screens show for `COc1ccc(C(=O)Nc2ccc3c(c2)C(=O)N(C)C2=NCCN23)cc1OC`?
Methyltransferases: inactive

How did CCCn1c(=O)c2cc(Cl)ccc2n2c(=O)n(CC(=O)c3ccc(OC)cc3)nc12 do in these assays?
Methyltransferases: inactive

What do the screens show for `OC[C@H]1O[C@@H](n2cnc3c(NC4CCCC4)ncnc32)[C@H](O)[C@@H]1O`?
Methyltransferases: inactive

What do the screens show for `O=S(=O)(c1cc(F)ccc1F)N1CCC(n2cc(CCCO)nn2)CC1`?
Methyltransferases: inactive

How did Clc1cccc(COc2cncc(N3CCNCC3)n2)c1 do in these assays?
Methyltransferases: inactive

Results for CCCC1c2cccn2CCN1C(=O)Nc1ccc(C)c(Cl)c1 (stereo not drawn) ?
Methyltransferases: inactive

What do the screens show for `Cc1ccc(CSc2nnc3n(CC(C)C)c(=O)c4ccc(C(=O)NC(C)C)cc4n23)cc1`?
Methyltransferases: inactive

How did CC(C)c1c(NC(=O)Nc2ccc(Cl)cc2)c(=O)n(-c2ccccc2)n1C do in these assays?
Methyltransferases: inactive

Results for Cc1noc(-c2cccs2)c1C(=O)NCc1ccco1 ?
Methyltransferases: inactive

How did COCCCNC(=O)C1(C)Cn2nc(-c3ccccc3)cc2C(=O)N1c1ccc(C)cc1 (stereo not drawn) do in these assays?
Methyltransferases: inactive

How did CC(=O)N1CCCC(c2nn(-c3cccc(Cl)c3)c(=O)[nH]2)C1 (stereo not drawn) do in these assays?
Methyltransferases: inactive

How did CCCN1C(=O)c2c(C(=O)NCc3ccccc3OC)ncn2CC1(C)C(=O)NCc1ccc(F)cc1 (stereo not drawn) do in these assays?
Methyltransferases: inactive

How did O=C1CSc2ccccc2N1Cc1cccc(C(F)(F)F)c1 do in these assays?
Methyltransferases: active

What do the screens show for `CC1(C)CC[C@@]2(C(=O)O[C@@H]3O[C@H](CO)[C@@H](O)[C@H](O)[C@H]3O)C(C1)C1=CCC3[C@@]4(C)CC[C@@H](O[C@@H]5O[C@H](C(=O)O)[C@@H](O[C@@H]6OC[C@@H](O)[C@H](O)[C@H]6O)[C@H](O[C@@H]6OC[C@](O)(CO)[C@H]6O)[C@H]5O)C(C)(C)C4CC[C@@]3(C)[C@]1(C)C[C@H]2O` (stereo partly drawn)?
Methyltransferases: inactive

Results for Cc1cccc(N2CCN(C(=O)c3ccc4c(=O)[nH]c5c(C(=O)NC(C)C)sc(=S)n5c4c3)CC2)c1C ?
Methyltransferases: active

What do the screens show for `CN(C)CCCn1cc(C2=C(c3c[nH]c4ccccc34)C(=O)NC2=O)c2ccccc21`?
Methyltransferases: active

How did Cc1ccc(CNc2ncnc3ccc(-c4ccc(CO)o4)cc23)o1 do in these assays?
Methyltransferases: active

What do the screens show for `CCCn1c(=O)c2ccc(C(=O)NC(C)C)cc2n2c(=O)n(CC(=O)Nc3ccccc3CC)nc12`?
Methyltransferases: inactive

How did COc1ccc(-c2cc3n(n2)CC(C)(C(=O)NC2CCCCC2)N(Cc2ccc(F)cc2)C3=O)cc1 (stereo not drawn) do in these assays?
Methyltransferases: inactive

How did COCC[C@]1(O)CCN(C(=O)c2cccc(OC)c2C)C[C@H]1C do in these assays?
Methyltransferases: inactive

What do the screens show for `COc1ccccc1CNC(=O)C1c2c(n(C)c3ccccc23)SCC(=O)N1Cc1ccccc1Cl` (stereo not drawn)?
Methyltransferases: inactive

What do the screens show for `COc1cc(OC)cc(N2C(=O)CSc3c(c4ccccc4n3C)C2C(=O)NCc2ccc(F)cc2)c1` (stereo not drawn)?
Methyltransferases: inactive

What do the screens show for `CN1CCC(c2c[nH]c3ccc(NC(=O)c4ccc(F)cc4)cc23)CC1`?
Methyltransferases: active

Results for C/C=C(\C)C(=O)O[C@@H]1CC2[C@@H](CC=C3C[C@@H](O[C@H]4C[C@H](OC)[C@H](O[C@H]5C[C@H](OC)[C@H](O[C@H]6C[C@H](OC)[C@H](O[C@H]7C[C@@H](OC)[C@H](O[C@@H]8O[C@H](CO)[C@@H](O)[C@H](O)[C@H]8O)[C@@H](C)O7)[C@@H](C)O6)[C@@H](C)O5)[C@@H](C)O4)CC[C@@]32C)[C@@]2(O)CC[C@H](C(C)=O)[C@@]12C (stereo partly drawn) ?
Methyltransferases: inactive

How did Cc1ccc(Cn2c(=O)c3ccccc3n3c(=O)n(CC(=O)Nc4cc(Cl)ccc4C)nc23)cc1 do in these assays?
Methyltransferases: inactive

How did CCCn1c(=O)c2ccc(C(=O)NC3CCCCC3)cc2n2c(=O)n(Cc3ccccc3F)nc12 do in these assays?
Methyltransferases: inactive

Results for N#Cc1ccc(C(=O)N2CCN3CCS(=O)(=O)N(C4CC4)C(=O)C3C2)cc1 (stereo not drawn) ?
Methyltransferases: inactive

Results for O=C(Nc1ccc2c(c1)OCCO2)N1CC(c2nc(CCOCC3CC3)no2)C1 ?
Methyltransferases: inactive

Results for CCOC(=O)c1cc2n(n1)CC(C)(C(=O)NC1CCCCCC1)N(c1cccc(C)c1C)C2=O (stereo not drawn) ?
Methyltransferases: inactive

How did CSc1ccc(CCN2C(=O)c3ccc(-c4ccco4)n3CC2(C)C(=O)NC2CCCCC2)cc1 (stereo not drawn) do in these assays?
Methyltransferases: inactive

What do the screens show for `CN1c2cccnc2CN(Cc2ccccc2Cl)CC[C@H]1CO`?
Methyltransferases: inactive

How did COCCNC(=O)NC[C@H]1O[C@@H]2C[C@@H](CC(=O)N3CCC(F)(F)C3)O[C@@H]2[C@@H]1O do in these assays?
Methyltransferases: inactive

How did Cc1sc2ccn(CC(C)C)c(=O)c2c1C(=O)N1CCCCC1 do in these assays?
Methyltransferases: inactive

What do the screens show for `COc1ccc(CCNc2ncnc3c2CN(C2CCC2)C(=O)N(C)C3)cc1`?
Methyltransferases: inactive

What do the screens show for `CCc1cccc(N2C(=O)c3ccc(-c4ccco4)n3CC2(C)C(=O)NCc2ccc(Cl)cc2)c1` (stereo not drawn)?
Methyltransferases: inactive

What do the screens show for `COCCCNC(=O)c1cnc2c(c1)N(C(=O)Cc1cn(C)c3ccccc13)CCC2`?
Methyltransferases: inactive

What do the screens show for `Cc1ccc(CCNC(=O)Cn2c(=O)oc3cc(S(=O)(=O)NCc4ccccc4)ccc32)cc1`?
Methyltransferases: inactive

How did CC(C)OCCCNC(=O)C1(C)Cn2c(cc3ccccc32)C(=O)N1Cc1ccc(OC(C)C)cc1 (stereo not drawn) do in these assays?
Methyltransferases: inactive

How did Cc1ccc(C)c(NS(=O)(=O)c2ccc3c(c2)[C@H]2C=CC[C@H]2[C@@H](c2cccc(Cl)c2)N3)c1 do in these assays?
Methyltransferases: inactive

Results for COc1ccc(N2CCN(C(=O)CCCc3nnc4n5nc(-c6ccccc6)nc5c5ccccc5n34)CC2)cc1 ?
Methyltransferases: inactive

Results for CCN1CCN(Cc2ccc(-c3cc4c(NC(C)c5ccccc5)ncnc4[nH]3)cc2)CC1 (stereo not drawn) ?
Methyltransferases: active

What do the screens show for `O=C(CCc1ccccc1)N1CC(Oc2ccccc2-c2nc(-c3ccccc3)no2)C1`?
Methyltransferases: inactive

What do the screens show for `CC(C)[C@H](C(=O)Nc1ccc(C(=O)NO)cc1)c1ccccc1`?
Methyltransferases: active

What do the screens show for `CC1CCC2(CO)C(C(=O)O)=CCCC2C1(C)CCc1ccoc1` (stereo not drawn)?
Methyltransferases: active
